# Source: ChEMBL document CHEMBL4513216, “Probing the Open Global Health Chemical Diversity Library for Multistage-Active Starting Points for Next-Generation Antimalarials” (ACS Infect Dis, 2020)
# Hit rate of the full screen: of about 69,000 compounds, about 8,600 (12%) showed an effect of 50% or more. The list comes from a sample in which strong results are over-represented; it also holds similar structures and randomly drawn compounds.
# System: Plasmodium berghei
# Assay: Screen against P. berghei liver stage (PbLuc), transformed with Luciferase, at 10uM
# Format: functional, HepG2
# Conditions: tested at 10 uM
row,SMILES,INHIBITION [%]
1,CNC(=O)c1c(C)cccc1NCc1noc(C2CC2)n1,74
2,Cc1ccccc1-c1noc(CN2CCc3cncnc3C2)n1,8.195
3,N#Cc1cccc(OCCN2CCCC2C(=O)Nc2nccs2)c1 (centres undefined),44
4,N#Cc1ccc(CNc2cccc(C(=O)N3CCOCC3)c2)cc1,24.2
5,CN(Cc1ccc(-n2cccn2)cc1)C(=O)CCC(F)(F)F,35.1
6,O=C(NCc1ccnc(-n2cccn2)c1)C1CC(=O)N(CC2CC2)C1 (centres undefined),-25.9
7,COc1ccc2c(c1)CCCN2C(=O)CN1CCOC(CN(C)C)C1 (centres undefined),3.68
8,COCCN1C(=O)[C@@H]2CC[C@H]1CN(S(=O)(=O)c1cccc(Cl)c1)C2,32.2
9,CCc1cc(N(C)Cc2nonc2C)nc(N(C)C)n1,31.7
10,O=C(N1CCOCC1)[C@@]12CCO[C@@H]1CCN(CC1CCCC1)C2,53.4
11,Cc1nc(C2CCCN2CC(=O)NCCOc2ccccc2)no1 (centres undefined),50.4
12,CCN1C[C@@H]2[C@@H](OC)CCN(C(=O)c3cc(C)nn3CC)[C@@H]2C1,84.1
13,CC(Cn1cc(Br)cn1)C(=O)Nc1ccncc1 (centres undefined),-24.7
14,O=C(c1cccnc1)N1CCOC(c2ccc(-c3cncnc3)cn2)C1 (centres undefined),31.6
15,Cc1nn(C)c(N(C)C)c1CNCc1ccnc(N2CCCC2)c1,-44.3
16,O=C(NCCC1CC1)NCc1cccc(-n2ccnc2)c1,21.6
17,Cc1ccc(CNC(=O)c2cc(NC(=O)C3CC3)n(C)n2)o1,-8.95
18,COCCNC(=O)c1cc(S(=O)(=O)N2CCCCCC2)cs1,45.6
19,Cc1ccc(NC(=O)C2CSCN2C(=O)c2cnccn2)cc1C (centres undefined),23.25
20,CCOC1(C)C(=O)c2ccccc2N1Nc1ccccc1C(=O)CC (centres undefined),67.3
21,CN(C)c1ncnc2c1CCN(CC1CCCC1)CC2,38.1
22,CCc1ccc(CN2CCC(CNC(=O)c3ccc(C)nc3)C2)nc1 (centres undefined),-16.8

row,SMILES,INHIBITION [%]
1,O=S(=O)(c1ccc2c(c1)OCCO2)N1CCC(OCc2ccccn2)C1 (centres undefined),-35.2
2,O=C1CC[C@@H](C(=O)N2CCc3[nH]nc(COc4cccc(Cl)c4)c3C2)N1,52.6
3,O=C(Nc1ccccc1F)N1CCN(Cc2noc(C3CC3)n2)CC1,11.8
4,COc1ncc(CN(C)C(C)c2cccnc2)cn1 (centres undefined),5.85
5,CCn1nc(C)c2nc(C(C)C)nc(NCCCn3ccnc3)c21,-13.085
6,CC(C)N(C)Cc1cn2c(n1)CN(C(=O)Cc1ccccc1)CC2,72.3
7,N#Cc1ccc(N2CCC3(CC2)COCCN3Cc2cccnc2)cc1,-6.46
8,CCOc1ccc2nc(CN3CCC(CNC(C)=O)C3)ccc2c1 (centres undefined),51.5
9,Cc1ccccc1-c1noc(CN2CCOC(Cn3cccn3)C2)n1 (centres undefined),23.95
10,CN(C)C(=O)N1Cc2ncn(C)c2C(COCC2CCOCC2)C1 (centres undefined),6.6
11,CN1CCN(CCOc2ccc(NC(=O)c3ccc[nH]3)cc2)CC1,-23.5
12,CC(=O)N1CCN(C(=O)c2[nH]nnc2Nc2ccccc2F)CC1,-1.45
13,CN(C)c1ccc(C(=O)NCC2(O)CCOCC2)cc1,-3.95
14,Cc1nn(C)c2ncnc(N(C)CC3CCN(CC(C)C)C3)c12 (centres undefined),36.3
15,Cc1cccc(-c2noc(CN3CC(n4cc(C)cn4)C3)n2)c1,90
16,Cn1c(N)nnc1SCc1c(F)cccc1Br,55.4
17,CC(C)[C@@H]1CN(C(=O)C2(c3ccccc3)CCN(C)CC2)C[C@H]1C(=O)O,64
18,CS(=O)(=O)c1cncnc1C1CCCN(C(=O)Nc2ccc(F)cc2)C1 (centres undefined),-18.555
19,CC(C)c1nnc2n1CCN(C(=O)c1ccnc(N(C)C)c1)C2,42
20,Cc1nc(C2CCCN2CC(=O)NCCOc2cccc(F)c2)no1 (centres undefined),2.8815
21,Cn1ncc2c(=O)[nH]c(CN3CCC(Cc4ccccc4)CC3)nc21,52.7
22,CCOCCN1CCN(Cc2csc(-c3cnn(C)c3)n2)CC1,-22.1

row,SMILES,INHIBITION [%]
1,OCc1cc2ccccc2nc1NC1CC=CC1,62.8
2,Cc1noc(C)c1-c1cccc(C2CCN(CC(=O)N(C)C)CC2)n1,8
3,Cc1cc(C)c(CNC(=O)N2CCN(c3cnccn3)CC2)c(=O)[nH]1,51.2
4,c1ccc(-c2noc3c2CN(CC2CC2)CC3)cc1,2.3
5,Cc1cnc(N2C[C@@H]3CCN(CC(=O)N(C)C)C(=O)[C@H]3C2)nc1,-61.9
6,NC(=O)N1CC[C@@H]2O[C@H](COCC(=O)N3CCCC3)CC[C@@H]21,-27.9
7,CC(NC1(CNC(=O)NC2CC2)CCOCC1)c1ccccc1 (centres undefined),43.1
8,CCCc1cc(C(=O)N2C[C@H]3CC=C(C)C[C@H]3C2)ccn1,6.66
9,COC(=O)c1cc(C2CC2)nc2c(Cl)cnn12,20.9
10,CN(CCS(=O)(=O)c1cc(Cl)ccc1Cl)CC(=O)Nc1cccc(F)c1,59.4
11,O=C(NCc1cccs1)C1CCCN(c2cc(-n3cncn3)ncn2)C1 (centres undefined),13.9
12,CN(C(=O)NCCN1CCOCC1)C1CCN(c2ccccc2)C1=O (centres undefined),13.375
13,Cn1cccc1CN1CCC2(CCCN(C(=O)c3cccnc3)C2)CC1,-43.1
14,CCOCCCNc1cc(C)nn2cnnc12,25.3
15,O=C(NC[C@]1(O)CN(Cc2ncccc2F)C[C@H]1O)c1cc[nH]n1,40.4
16,O=C(O)[C@H]1C[C@H](C(=O)NCc2ccncc2)CN(CCC(F)(F)F)C1,-78.5
17,COc1ccc2oc(C(C)NC(=O)NC3CCN(C)CC3)c(C)c2c1 (centres undefined),2.4
18,CCOc1ccccc1OC1CCN(C(=O)c2[nH]nc(C)c2Br)CC1,2.97
19,CO[C@H]1CC[C@H]2[C@H]1OCCN2C(=O)c1ccc(C)nc1,-6.39
20,CCC[C@@H]1CN(Cc2cc(OC)c3c(c2)OCO3)C[C@H]1C(=O)O,39.4
21,O=C(CN1CCC(c2ccnn2CCO)CC1)NCc1cccs1,10.8
22,COC1COC2(CCN(Cc3cccc(C#N)c3)CC2)C1 (centres undefined),-23.8

row,SMILES,INHIBITION [%]
1,CCC(=O)N1CCC(c2ncncc2C)CC1,21.1
2,O=C(c1ccncc1F)N1CCc2ncnc(C3CC3)c2CC1,-2.72
3,CCOc1cccc(CNc2cncc(-n3cccn3)n2)c1,31.6
4,O=C(NCCCO)C1(N2CCCCC2)Cc2ccccc2C1,0.818
5,O=C(Cn1ccc2ccc(Br)cc21)NC[C@@H]1CCCN2CCCC[C@H]12,37.1
6,COCC1Cn2nnc(-c3cnn(C)c3)c2CN1Cc1ccco1 (centres undefined),11.8
7,Cc1nc2ccccc2nc1CN1CCOC(Cn2cccn2)C1 (centres undefined),26.5
8,CCN(CC)C1COc2c(cc(Br)c(C)c2C)C1=O (centres undefined),47.1
9,CCN(Cc1cnn(C)c1)C[C@H]1CC[C@@H](Cc2ccc(C#N)cc2)O1,6.33
10,O=C(c1ccco1)N1CCO[C@@H]2CN(c3ncc(F)cn3)CC[C@@H]2C1,42.6
11,Cc1ccccc1S(=O)(=O)NC(=O)CSc1ccc2c(c1)OCCO2,5.65
12,Cc1ccc(Nc2nccc(C3CN(CC(N)=O)C3)n2)nc1,46.6
13,Cc1ccc(-c2[nH][nH]c(=O)c2CCN)cc1,44.9
14,O=C(CNC(=O)C1CC1)NCc1ccc(Cl)s1,-56.4
15,Cc1cc(N(C)CCn2ccnc2C)n2nccc2n1,48.1
16,NC(=O)C1CCN(C(=O)NCc2csc(Br)c2)CC1,16.9975
17,CNc1nnc(CCn2nc(C)c(Br)c2C)s1,7.38
18,COCCNC(=O)Cn1cc(OCc2ccc(F)cc2)c(=O)cc1CO,26.9
19,O=C1CCNc2cc3c(cc2CN1CC1CC1)OCO3,13.1
20,CCN(CC)C(=O)c1cc(C2CCCN2C)ccn1 (centres undefined),47.2
21,CCC(O)CN(Cc1cccc(C(=O)N(C)C)c1)c1ccccc1 (centres undefined),2.93
22,COCCNC(=O)[C@H]1CN(Cc2csc(C)n2)C[C@H]2OCC[C@@H]12,24.9

row,SMILES,INHIBITION [%]
1,Cc1ccc2c(n1)N(Cc1cccnc1)CCN(Cc1cnn(C)c1)C2,30.5
2,CNS(=O)(=O)c1cccc(CNC(=O)c2cnn(C)c2C)c1,11.3
3,O[C@]12CCNC[C@H]1CN(c1ncccc1Cl)CC2,7.6
4,COCCN1CC[C@@H]2O[C@@H](COCC(=O)N3CCCC3)CC[C@@H]21,-23.2
5,Fc1ccc(N2CCCN(c3ccc(Cn4ccnc4)cn3)CC2)cc1,92.8
6,COC[C@@]12CC[C@@H](N3CCOCC3)C[C@H]1CCN(c1cc(C)ccn1)C2,70.3
7,O=C(O)c1cnc(N2CCCC2)nc1COc1ccccc1,-14.8
8,Cc1nc(N2CCC(C(O)c3nccn3C)CC2)c2c(C)noc2n1 (centres undefined),52.2
9,Cc1noc(NC(=O)CCNC(=O)c2ccc(Br)cc2)n1,14.1
10,COCCN1CCOCC12CCN(c1cnccn1)CC2,42.1
11,CC(Cn1cccn1)NCc1csc2c1CCCC2 (centres undefined),46.6
12,CC(C)(C)c1cnc(CN2CCC(NC(=O)C3CCOCC3)CC2)o1,30.8
13,Cc1cnn(CCNCc2ccc(OCC(N)=O)cc2)c1,-41.1
14,Cc1nn(C)cc1C(=O)NCc1csc(C2CC2)n1,18.3
15,CSCC(=O)N(C)Cc1ccccc1,47.4
16,Cc1cnc(C(=O)N2CC[C@@H]3CN(c4ncccn4)CCO[C@@H]3C2)cn1,56.7
17,CNS(=O)(=O)CC(=O)N(C1CC1)C1Cc2ccccc2C1,32
18,Cc1cc(C(F)(F)F)c2c(C3CCCN(C(=O)C4CC4)C3)noc2n1 (centres undefined),26.8
19,CC1CCCN(Cc2c(C3CCOCC3)[nH]c3ncccc23)C1 (centres undefined),59.7
20,Cc1nc(NCc2cccc(F)c2)cc(C2CCNCC2)n1,24.8
21,CC(C)[C@@H]1CN(C(=O)CCn2ccccc2=O)C[C@H]1NS(C)(=O)=O,8.53
